Experimental data reported in PubChem BioAssay (NCATS).
Inconclusive results are not listed. Where a call stands in place of a potency, no number is given. Active and inactive are the calls of the source. Unless noted, calls come from the whole dose curve; as a rule, active = well fitted curve in the direction sought with a large enough effect; inconclusive = small, poorly fitted or top-dose-only effect, or another doubt; inactive = no such curve, though single readings can be large; an effect the other way counts as inactive or inconclusive. Non-standard residues stand in square brackets, D forms with d. Residues, ends and D or L forms follow the SMILES beside them. *: point of attachment. Sta = CC(C)C[C@H](N)[C@@H](O)CC(=O)O; Isovaleryl = CC(C)CC(=O)*

Columns and labels:
[1] = target: Calcium and integrin-binding protein 1 (Homo sapiens) (UniProt Q99828); experiment: Primary qHTS for Identification of Calcium Integrin Binding Protein 1 (CIB1) Competitor (AID 1508620);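 note: GST tagged CIB1 binding a fluorescein labelled alphaIIb integrin peptide tracer; top concentration of the series differs between compounds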
Sequence of Calcium and integrin-binding protein 1 (Homo sapiens) (Q99828 whole entry, looked up): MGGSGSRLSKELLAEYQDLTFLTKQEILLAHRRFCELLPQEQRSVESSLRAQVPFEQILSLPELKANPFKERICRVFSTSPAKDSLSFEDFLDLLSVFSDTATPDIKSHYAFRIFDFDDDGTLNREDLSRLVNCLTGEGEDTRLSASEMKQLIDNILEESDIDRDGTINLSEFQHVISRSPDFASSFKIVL
Outline: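 CIB1-GST (1 uM final) and compound incubated 15 min at room temperature before adding FITC-alphaIIb peptide tracer (100 nM final). Competition for binding read by fluorescence polarization (ex 480, em 540) after another 15 min at room temperature.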

[2] = Primary qHTS for small molecule stabilizers of the endoplasmic reticulum resident proteome: Secreted ER Calcium Modulated Protein (SERCaMP) assay (AID 1508630)
Outline: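 The SH-SY5Y reporter protocol was run at 3 concentrations up to 38.3 uM (primary) or 11 concentrations (follow-up): 16 h compound, 100 nM thapsigargin for 4 h, then extracellular luciferase luminescence.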

[3] = A High-Content qHTS Against Drug Library for the Identification of Small Molecules that Inhibit DYT1 Early Onset Primary Dystonia-Associated Cell Pathology (AID 1645839; calls by dose curve; note: series mostly up to about 46 µM)
Outline: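 High-content imaging quantified EGFP-TorsinA mislocalization in HEK293-derived cells inducibly expressing DYT1 mutant torsinA, after 48 h exposure to compound given together with tetracycline induction. Cell count served as a toxicity channel alongside %pathology.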

[4] = target: Cytochrome P450 2D6 (Homo sapiens) (UniProt P10635); experiment: Cytochrome P450 family 2 subfamily D member 6 (CYP2D6) small molecule antagonists: luciferase biochemical (cell-free) qHTS assay (AID 1645840; active = well fitted curve in the direction sought with a large enough effect in the repeat runs; an effect the other way counts as inactive or inconclusive; note: nearly all actives have a fitted effect of over 55% in size; note: potency is the fitted concentration of half-maximal effect)
Sequence of Cytochrome P450 2D6 (Homo sapiens) (P10635 whole entry, looked up): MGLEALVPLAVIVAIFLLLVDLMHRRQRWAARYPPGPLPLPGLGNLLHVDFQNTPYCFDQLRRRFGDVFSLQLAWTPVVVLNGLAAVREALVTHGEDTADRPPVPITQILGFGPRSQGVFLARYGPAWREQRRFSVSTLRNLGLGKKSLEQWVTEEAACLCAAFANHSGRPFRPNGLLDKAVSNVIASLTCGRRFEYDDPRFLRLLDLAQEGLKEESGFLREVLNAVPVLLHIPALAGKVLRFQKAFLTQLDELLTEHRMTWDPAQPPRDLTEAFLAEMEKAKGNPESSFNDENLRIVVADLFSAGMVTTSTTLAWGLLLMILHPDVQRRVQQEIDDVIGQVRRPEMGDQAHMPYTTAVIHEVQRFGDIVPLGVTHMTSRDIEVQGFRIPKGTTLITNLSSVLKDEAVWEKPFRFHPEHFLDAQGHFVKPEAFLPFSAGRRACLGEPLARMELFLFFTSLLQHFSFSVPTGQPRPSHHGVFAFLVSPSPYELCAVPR
Outline: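 P450-Glo CYP2D6 system: proluciferin substrate converted by enzyme to luciferin, read by luminescence proportional to activity. Enzyme-substrate mix with compound 10 min at room temperature, then NADPH regeneration 1 h before detection reagent.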

[5] = target: Cytochrome P450 2C9 (Homo sapiens) (UniProt P11712); experiment: Cytochrome P450 family 2 subfamily C member 9 (CYP2C9) small molecule antagonists: luciferase biochemical (cell-free) qHTS assay (AID 1645842; active = well fitted curve in the direction sought with a large enough effect in the repeat runs; an effect the other way counts as inactive or inconclusive; note: nearly all actives have a fitted effect of over 55% in size; note: potency is the fitted concentration of half-maximal effect)
Sequence of Cytochrome P450 2C9 (Homo sapiens) (P11712 whole entry, looked up): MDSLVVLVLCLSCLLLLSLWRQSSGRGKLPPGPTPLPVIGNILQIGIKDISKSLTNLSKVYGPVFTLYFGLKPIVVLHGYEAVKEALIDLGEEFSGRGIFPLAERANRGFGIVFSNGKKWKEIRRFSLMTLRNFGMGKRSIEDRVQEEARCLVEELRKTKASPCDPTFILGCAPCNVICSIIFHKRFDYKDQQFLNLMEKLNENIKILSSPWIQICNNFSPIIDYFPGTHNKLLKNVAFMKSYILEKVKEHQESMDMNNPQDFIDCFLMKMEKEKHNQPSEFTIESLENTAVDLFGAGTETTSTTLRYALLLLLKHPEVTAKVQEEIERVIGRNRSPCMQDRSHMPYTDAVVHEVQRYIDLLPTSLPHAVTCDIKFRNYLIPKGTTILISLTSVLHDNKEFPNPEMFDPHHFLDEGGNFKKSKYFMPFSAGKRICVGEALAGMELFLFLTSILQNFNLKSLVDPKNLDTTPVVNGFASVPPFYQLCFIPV
Outline: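 P450-Glo CYP2C9 system: proluciferin substrate with enzyme in mix containing 0.4% BSA, 10 min at room temperature, then NADPH regeneration solution added and incubated 1 h at 37C. Detection reagent stopped reaction; luminescence read after 20 min as RLU.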

Row | Structure (SMILES) | Potency [1] | Potency [2] | Potency [3] | Potency [4] | Potency [5]
1 | COCCCN1CCC(NC(=O)c2cc(Cl)c(N)c3c2OCC3)CC1 | inactive | inactive | inactive | 3.47 µM (active) | 2.45 µM (active)
2 | Cc1cc2cc3c(C)cc(=O)oc3c(C)c2o1 | inactive | inactive | inactive | inactive | inactive
3 | CCc1nc(N)nc(N)c1-c1ccc(Cl)cc1 | inactive | inactive | inactive | 12.3 µM (active) | inactive
4 | COc1cc2nc(N3CCN(C(=O)C4CCCO4)CC3)nc(N)c2cc1OC (configuration not stated) | inactive | inactive | inactive |  | inactive
5 | CCOC(=O)c1c(C)n(C)c2ccc(O)cc12 | inactive | inactive | inactive |  | inactive
6 | Cn1c(NCCN(CCO)CCCc2ccc([N+](=O)[O-])cc2)cc(=O)n(C)c1=O | inactive | inactive | inactive |  | inactive
7 | Cc1ncc([N+](=O)[O-])n1CC(C)O (configuration not stated) | inactive | inactive | inactive | inactive | inactive
8 | CC(C)c1ccc2oc3nc(N)c(C(=O)O)cc3c(=O)c2c1 | inactive | inactive | inactive | 13.8 µM (active) | 13.8 µM (active)
9 | CC(C)CC(=O)N[C@H](C(=O)N[C@H](C(=O)N[C@@H](CC(C)C)[C@@H](O)CC(=O)N[C@@H](C)C(=O)N[C@@H](CC(C)C)[C@@H](O)CC(=O)O)C(C)C)C(C)C (Isovaleryl-VV[Sta]A[Sta]-OH) | inactive | inactive | inactive | inactive | inactive
10 | CC(S)C(=O)NCC(=O)O (configuration not stated) | inactive | inactive | inactive | inactive | inactive
11 | CC1=C(C(=O)O)N2C(=O)[C@@H](NC(=O)[C@H](N)C3=CCC=CC3)[C@H]2SC1 | inactive | inactive | inactive | inactive | inactive
